Assay results published in PubChem BioAssay (EPA / NIEHS).
Records with an inconclusive call do not appear. The source made the active and inactive calls. The calls were made as follows: active = hit-call score of the fitted dose curve at least 0.9, where 1 is the maximum; inconclusive = response in the unintended direction; inactive = score below 0.9.

Legend:
[1] = biological target: human IkappaB Kinase alpha (IKKa), CHUK (gene 1147) (UniProt O15111); test: NVS_ENZ_hIKKa: NovaScreen (NVS) Enzymatic Assay for human IkappaB Kinase alpha (IKKa) (AID 2283167)
Summary of the method: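 Compounds first run in duplicate at 25 uM, those meeting threshold (e.g. 30% inhibition) retested to maximum 50 uM. Enzyme activity of recombinant IKKa measured by fluorescence with electrophoretic mobility shift separation, 1 hour post-dosing, DMSO baseline.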

[2] = biological target: human Mitogen-Activated Protein Kinase 1 (MAPK 1), MAPK1 (gene 5594) (UniProt P28482); test: NVS_ENZ_hMAPK1: NovaScreen (NVS) Enzymatic Assay for human Mitogen-Activated Protein Kinase 1 (MAPK 1) (AID 2283175)
Protocol: (§1) NVS_ENZ_hMAPK1 is a biochemical, single-readout assay that uses extracted gene-proteins in a cell-free assay. Measurements were taken 1 hour after chemical dosing in a 384-well plate.NVS_ENZ_hMAPK1 is one of one assay component(s) measured or calculated from the NVS_ENZ_hMAPK1 assay. It is designed to make measurements of enzyme activity, a form of enzyme reporter, as detected with fluorescence intensity signals by Fluorescence and electrophoretic mobility shift technology.Data from the assay component NVS_ENZ_hMAPK1 was analyzed into 1 assay endpoint. This assay endpoint, NVS_ENZ_hMAPK1, was analyzed in the positive analysis fitting direction relative to DMSO as the negative control and baseline of activity. Using a type of enzyme reporter, loss-of-signal activity can be used to understand changes in the enzymatic activity as they relate to the gene MAPK1. Furthermore, this assay endpoint can be referred to as a primary readout, because this assay has produced multiple assay endpoints where this one serves a enzymatic activity function. To generalize the intended target to other relatable targets, this assay endpoint is annotated to the kinase intended target family, where the subfamily is serine/threonine kinase.
(§2) Binding assays used specific radioligands (tritiated, iodinated) with non-radioactive competitive displacement ligands in agonist or antagonist protocols (as indicated) and various reference compounds and inhibitors to titrate specific binding to receptors and transporters. Most enzyme assays (CYPs, kinases, phosphatases, proteases, HDACs) used recombinant protein and specific substrates (fluorescence mostly, some colorimetric and radioactive) and inhibitors, followed by a biochemical separation of substrate and product. All assays for the biochemical HTS were initially run in duplicate at a single concentration (10 uM for CYP450 assays and 25 uM for all others). […]

[3] = biological target: human FYN Proto-Oncogene, Src family Tyrosine Kinase (Fyn), FYN (gene 2534) (UniProt P06241); test: NVS_ENZ_hFyn: NovaScreen (NVS) Enzymatic Assay for human FYN Proto-Oncogene, Src family Tyrosine Kinase (Fyn) (AID 2283161)
Summary of the method: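 Cell-free kinase activity read by fluorescence after mobility-shift separation of substrate and product, 1 h post-dose. Initial single concentration 25 uM in duplicate, then concentration-response follow-up; DMSO baseline.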

[4] = biological target: Glycogen synthase kinase-3 beta (Homo sapiens) (UniProt P49841); test: NVS_ENZ_hGSK3b: NovaScreen (NVS) Enzymatic Assay for human Glycogen Synthase Kinase-3 beta (GSK3b) (AID 2283165)
Summary of the method: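 Recombinant enzyme with specific fluorescent substrate, 1 h, product separated by electrophoretic mobility shift. Primary duplicate screen at 25 uM; actives (e.g. 30% inhibition) followed in singleton concentration-response to 50 uM. Signal loss fitted versus DMSO.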

[5] = biological target: human c-Jun N-terminal Kinases (JNK2), MAPK9 (gene 5601) (UniProt P45984); test: NVS_ENZ_hJNK2: NovaScreen (NVS) Enzymatic Assay for human c-Jun N-terminal Kinases (JNK2) (AID 2283171)
Summary of the method: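 Chemicals first tested in duplicate at 25 uM, then in singleton concentration series up to 50 uM, against extracted JNK2 enzyme. Activity loss read by fluorescence with mobility-shift separation 1 h post-dose; DMSO baseline.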

[6] = biological target: human LYN Proto-Oncogene, Src family Tyrosine Kinase (LynA), LYN (gene 4067) (UniProt P07948); test: NVS_ENZ_hLynA: NovaScreen (NVS) Enzymatic Assay for human LYN Proto-Oncogene, Src family Tyrosine Kinase (LynA) (AID 2283173)
Protocol: as §1, with “NVS_ENZ_hLynA” for “NVS_ENZ_hMAPK1”, “plate.NVS_ENZ_hLynA” for “plate.NVS_ENZ_hMAPK1”, “NVS_ENZ_hLynA,” for “NVS_ENZ_hMAPK1,”, “LYN.” for “MAPK1.”, “non-receptor tyrosine” for “serine/threonine”, “kinase. […]” for “kinase.”

[7] = biological target: Protein deacetylase HDAC6 (Homo sapiens) (UniProt Q9UBN7); test: NVS_ENZ_hHDAC6: NovaScreen (NVS) Enzymatic Assay for human Histone Deacetylase 6 (HDAC6) (AID 2283164)
Protocol: as §1, with “NVS_ENZ_hHDAC6” for “NVS_ENZ_hMAPK1”, “plate.NVS_ENZ_hHDAC6” for “plate.NVS_ENZ_hMAPK1”, “NVS_ENZ_hHDAC6,” for “NVS_ENZ_hMAPK1,”, “HDAC6.” for “MAPK1.”, “hydrolase” for “kinase”, “histone deacetylase.” for “serine/threonine kinase.”
as §2

[8] = biological target: Histone deacetylase 3 (Homo sapiens) (UniProt O15379); test: NVS_ENZ_hHDAC3: NovaScreen (NVS) Enzymatic Assay for human Histone Deacetylase 3 (HDAC3) (AID 2283163)
Summary of the method: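 Cell-free enzyme format: loss of fluorescent product after mobility-shift separation, 1 h incubation, recombinant human HDAC3. Single 25 uM duplicate screen first, then concentration series to a 50 uM top for hits; DMSO as baseline.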

[9] = biological target: human Insulin Receptor (InsR), INSR (gene 3643) (UniProt P06213); test: NVS_ENZ_hInsR: NovaScreen (NVS) Enzymatic Assay for human Insulin Receptor (InsR) (AID 2283168)
Summary of the method: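 Cell-free enzyme assay read 1 h post-dose by fluorescence after substrate/product mobility-shift separation. Duplicate 25 uM primary screen, then singleton concentration-response up to 50 uM for compounds passing threshold; loss of signal vs DMSO.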

[10] = biological target: human Janus Kinase 2 (Jak2), JAK2 (gene 3717) (UniProt O60674); test: NVS_ENZ_hJak2: NovaScreen (NVS) Enzymatic Assay for human Janus Kinase 2 (Jak2) (AID 2283169)
Protocol: as §1, with “NVS_ENZ_hJak2” for “NVS_ENZ_hMAPK1”, “plate.NVS_ENZ_hJak2” for “plate.NVS_ENZ_hMAPK1”, “NVS_ENZ_hJak2,” for “NVS_ENZ_hMAPK1,”, “JAK2.” for “MAPK1.”, “non-receptor tyrosine” for “serine/threonine”, “kinase. […]” for “kinase.”

Chain of Protein deacetylase HDAC6 (Homo sapiens) (Q9UBN7 whole entry, looked up): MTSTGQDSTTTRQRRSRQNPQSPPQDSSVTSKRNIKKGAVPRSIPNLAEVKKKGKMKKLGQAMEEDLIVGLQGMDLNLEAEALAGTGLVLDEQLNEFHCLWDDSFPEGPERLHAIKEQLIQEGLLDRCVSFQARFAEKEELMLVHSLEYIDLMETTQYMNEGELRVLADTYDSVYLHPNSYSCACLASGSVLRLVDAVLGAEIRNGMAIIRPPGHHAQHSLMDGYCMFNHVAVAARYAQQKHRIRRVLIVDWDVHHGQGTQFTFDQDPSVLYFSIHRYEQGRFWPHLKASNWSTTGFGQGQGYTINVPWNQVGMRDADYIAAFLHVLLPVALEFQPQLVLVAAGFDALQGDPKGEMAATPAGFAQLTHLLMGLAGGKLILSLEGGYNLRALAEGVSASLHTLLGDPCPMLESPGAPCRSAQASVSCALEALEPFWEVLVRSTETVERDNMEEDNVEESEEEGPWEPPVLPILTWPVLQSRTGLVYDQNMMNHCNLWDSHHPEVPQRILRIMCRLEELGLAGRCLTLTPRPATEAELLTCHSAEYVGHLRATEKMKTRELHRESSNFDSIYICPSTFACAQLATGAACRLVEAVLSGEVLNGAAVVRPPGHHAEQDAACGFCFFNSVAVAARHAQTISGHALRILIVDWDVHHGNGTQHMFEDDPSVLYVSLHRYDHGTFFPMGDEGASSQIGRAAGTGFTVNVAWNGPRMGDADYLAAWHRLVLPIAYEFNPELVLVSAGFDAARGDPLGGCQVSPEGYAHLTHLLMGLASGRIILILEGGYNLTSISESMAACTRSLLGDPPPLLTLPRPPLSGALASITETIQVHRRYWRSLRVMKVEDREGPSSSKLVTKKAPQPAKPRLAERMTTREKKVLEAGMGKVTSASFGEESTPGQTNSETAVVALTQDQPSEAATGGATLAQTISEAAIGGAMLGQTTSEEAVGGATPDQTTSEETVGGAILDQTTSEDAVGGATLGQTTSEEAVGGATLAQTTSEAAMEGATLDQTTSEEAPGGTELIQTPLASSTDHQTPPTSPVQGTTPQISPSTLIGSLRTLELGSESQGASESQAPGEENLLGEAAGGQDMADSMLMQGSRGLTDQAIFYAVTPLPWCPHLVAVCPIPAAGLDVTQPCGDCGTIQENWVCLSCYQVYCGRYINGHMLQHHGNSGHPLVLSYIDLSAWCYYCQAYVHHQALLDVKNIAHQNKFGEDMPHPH
Chain of human IkappaB Kinase alpha (IKKa), CHUK (gene 1147) (O15111 whole entry, looked up): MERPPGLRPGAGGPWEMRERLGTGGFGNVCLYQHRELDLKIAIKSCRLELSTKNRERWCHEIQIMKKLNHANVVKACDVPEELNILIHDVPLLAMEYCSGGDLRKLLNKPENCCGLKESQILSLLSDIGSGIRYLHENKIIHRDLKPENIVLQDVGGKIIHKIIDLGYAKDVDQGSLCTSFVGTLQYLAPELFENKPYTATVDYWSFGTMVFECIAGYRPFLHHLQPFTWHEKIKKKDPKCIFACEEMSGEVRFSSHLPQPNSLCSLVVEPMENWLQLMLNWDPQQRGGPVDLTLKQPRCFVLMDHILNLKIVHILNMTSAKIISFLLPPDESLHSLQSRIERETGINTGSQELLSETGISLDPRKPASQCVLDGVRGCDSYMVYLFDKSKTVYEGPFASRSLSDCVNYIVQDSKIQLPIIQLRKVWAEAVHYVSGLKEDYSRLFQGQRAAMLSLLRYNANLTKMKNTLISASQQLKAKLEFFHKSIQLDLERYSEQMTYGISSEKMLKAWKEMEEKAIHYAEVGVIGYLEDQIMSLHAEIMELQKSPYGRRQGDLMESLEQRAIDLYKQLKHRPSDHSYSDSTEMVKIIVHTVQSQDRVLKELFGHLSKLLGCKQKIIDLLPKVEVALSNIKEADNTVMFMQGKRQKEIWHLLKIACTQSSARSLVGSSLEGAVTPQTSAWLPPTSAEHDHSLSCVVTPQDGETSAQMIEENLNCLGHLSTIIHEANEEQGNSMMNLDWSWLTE
Chain of human Mitogen-Activated Protein Kinase 1 (MAPK 1), MAPK1 (gene 5594) (P28482 whole entry, looked up): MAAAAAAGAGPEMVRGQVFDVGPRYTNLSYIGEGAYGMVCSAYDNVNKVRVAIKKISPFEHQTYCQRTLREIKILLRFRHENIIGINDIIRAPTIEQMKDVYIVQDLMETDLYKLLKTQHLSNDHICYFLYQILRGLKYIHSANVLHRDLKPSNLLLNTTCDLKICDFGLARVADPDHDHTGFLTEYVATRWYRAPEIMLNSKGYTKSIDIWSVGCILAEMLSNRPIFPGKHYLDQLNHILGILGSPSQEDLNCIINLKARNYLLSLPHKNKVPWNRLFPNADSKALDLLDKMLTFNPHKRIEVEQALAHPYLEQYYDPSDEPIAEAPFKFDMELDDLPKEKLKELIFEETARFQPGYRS
Chain of human c-Jun N-terminal Kinases (JNK2), MAPK9 (gene 5601) (P45984 whole entry, looked up): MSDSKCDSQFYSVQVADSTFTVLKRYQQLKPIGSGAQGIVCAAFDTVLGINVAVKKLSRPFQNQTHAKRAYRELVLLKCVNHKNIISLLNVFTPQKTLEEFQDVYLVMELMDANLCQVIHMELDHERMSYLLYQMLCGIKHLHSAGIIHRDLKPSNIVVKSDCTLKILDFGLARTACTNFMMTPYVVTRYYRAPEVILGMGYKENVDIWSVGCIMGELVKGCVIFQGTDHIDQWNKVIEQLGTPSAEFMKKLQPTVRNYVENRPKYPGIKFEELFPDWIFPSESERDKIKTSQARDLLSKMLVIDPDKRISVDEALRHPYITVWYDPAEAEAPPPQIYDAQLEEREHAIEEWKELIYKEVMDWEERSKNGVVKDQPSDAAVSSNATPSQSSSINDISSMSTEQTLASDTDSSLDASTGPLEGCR
Chain of Glycogen synthase kinase-3 beta (Homo sapiens) (P49841 whole entry, looked up): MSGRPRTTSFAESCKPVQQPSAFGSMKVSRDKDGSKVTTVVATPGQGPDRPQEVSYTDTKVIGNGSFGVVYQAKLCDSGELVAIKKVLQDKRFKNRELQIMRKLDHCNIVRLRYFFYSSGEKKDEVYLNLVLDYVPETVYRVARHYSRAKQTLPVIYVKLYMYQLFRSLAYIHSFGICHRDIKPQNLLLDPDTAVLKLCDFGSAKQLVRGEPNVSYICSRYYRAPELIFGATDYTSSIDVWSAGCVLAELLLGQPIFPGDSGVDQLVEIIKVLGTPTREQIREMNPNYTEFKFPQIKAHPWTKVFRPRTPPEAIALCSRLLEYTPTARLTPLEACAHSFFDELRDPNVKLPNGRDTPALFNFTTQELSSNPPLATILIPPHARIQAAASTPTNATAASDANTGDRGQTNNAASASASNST
Chain of human FYN Proto-Oncogene, Src family Tyrosine Kinase (Fyn), FYN (gene 2534) (P06241 whole entry, looked up): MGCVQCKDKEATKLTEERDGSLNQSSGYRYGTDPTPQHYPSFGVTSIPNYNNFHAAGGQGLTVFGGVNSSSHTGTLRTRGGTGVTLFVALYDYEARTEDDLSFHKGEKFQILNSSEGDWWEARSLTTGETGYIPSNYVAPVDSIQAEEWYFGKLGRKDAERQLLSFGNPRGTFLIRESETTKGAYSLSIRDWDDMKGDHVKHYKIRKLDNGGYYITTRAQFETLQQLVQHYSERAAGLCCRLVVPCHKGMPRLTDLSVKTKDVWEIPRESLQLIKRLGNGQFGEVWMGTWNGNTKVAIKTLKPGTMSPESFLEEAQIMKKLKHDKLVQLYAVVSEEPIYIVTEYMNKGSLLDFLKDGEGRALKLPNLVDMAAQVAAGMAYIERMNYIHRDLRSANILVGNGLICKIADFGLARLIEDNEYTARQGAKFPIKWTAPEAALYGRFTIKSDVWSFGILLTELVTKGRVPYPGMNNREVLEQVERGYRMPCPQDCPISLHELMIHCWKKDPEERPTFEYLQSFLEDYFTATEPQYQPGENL
Chain of human Janus Kinase 2 (Jak2), JAK2 (gene 3717) (O60674 whole entry, looked up): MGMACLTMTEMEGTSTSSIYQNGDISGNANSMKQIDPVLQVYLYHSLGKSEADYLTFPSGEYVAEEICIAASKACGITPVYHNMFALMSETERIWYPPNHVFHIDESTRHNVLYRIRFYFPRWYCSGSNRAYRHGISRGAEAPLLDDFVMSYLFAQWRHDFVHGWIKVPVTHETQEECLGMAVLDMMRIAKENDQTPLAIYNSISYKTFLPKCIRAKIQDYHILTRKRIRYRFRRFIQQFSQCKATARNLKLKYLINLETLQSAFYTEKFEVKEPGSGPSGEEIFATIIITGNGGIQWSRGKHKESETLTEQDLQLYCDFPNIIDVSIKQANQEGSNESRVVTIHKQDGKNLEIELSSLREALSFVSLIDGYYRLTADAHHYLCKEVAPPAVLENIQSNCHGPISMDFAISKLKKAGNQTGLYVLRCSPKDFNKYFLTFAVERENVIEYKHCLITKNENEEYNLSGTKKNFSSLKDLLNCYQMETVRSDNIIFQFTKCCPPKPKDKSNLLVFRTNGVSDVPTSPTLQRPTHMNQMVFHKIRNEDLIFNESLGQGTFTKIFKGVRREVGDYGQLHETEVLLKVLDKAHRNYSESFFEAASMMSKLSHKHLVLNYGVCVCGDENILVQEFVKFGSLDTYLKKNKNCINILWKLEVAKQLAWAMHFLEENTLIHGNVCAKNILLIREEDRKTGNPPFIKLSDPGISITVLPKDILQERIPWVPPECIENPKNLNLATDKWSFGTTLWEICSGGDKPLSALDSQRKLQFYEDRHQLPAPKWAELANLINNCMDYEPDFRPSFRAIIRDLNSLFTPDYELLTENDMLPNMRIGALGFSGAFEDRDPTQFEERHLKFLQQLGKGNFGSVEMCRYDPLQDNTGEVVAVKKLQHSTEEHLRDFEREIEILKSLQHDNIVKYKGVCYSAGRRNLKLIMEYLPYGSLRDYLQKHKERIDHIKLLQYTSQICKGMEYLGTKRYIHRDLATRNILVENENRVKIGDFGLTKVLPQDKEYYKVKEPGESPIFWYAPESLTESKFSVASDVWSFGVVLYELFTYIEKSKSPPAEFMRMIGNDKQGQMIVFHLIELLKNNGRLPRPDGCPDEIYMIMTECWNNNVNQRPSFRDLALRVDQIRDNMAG

With `Clc1cccc(Cl)c1Cl` the outcome [1] was “inactive”.

In the case of `O=C(O)CC(O)(CC(=O)O)C(=O)O`, the outcome [2] is reported as “inactive”.

For `CC(C)O.CC(C)O.OCCN(CCO)CCO.OCCN(CCO)CCO.[Ti]`, the AC50 [3] was 0.0034 µM (active), the AC50 [4] was 0.00229 µM (active) and the outcome [5] was “inactive”.

With `OCCN(CCO)CCO` the outcome [6] was “inactive”.

In the case of `CCCCCCCCCCCCc1cccc(S(=O)(=O)O)c1`, the AC50 [7] is reported as 13.7 µM (active), the AC50 [4] is reported as 25.3 µM (active) and the AC50 [1] is reported as 40.9 µM (active).

`CC(C)(C)c1ccccc1O` was tested, and the outcome [4] was “inactive”.

With `Oc1cc(Cl)c(Cl)cc1Cl` the outcome [8] was “inactive” and the outcome [4] was “inactive”.

`Cc1cc(C)cc(C)c1` was tested, and the outcome [9] was “inactive”.

With `O=C(N[C@H]1CN2CCC1CC2)c1ccc2c(c1)OCCO2` the outcome [3] was “inactive”, the outcome [5] was “inactive” and the outcome [6] was “inactive”. The outcome [2] was “inactive”.

With `CN(C)C(=S)S` the outcome [10] was “inactive”.

`Clc1cccc(Cl)c1` was tested, and the outcome [4] was “inactive”.

`CCCCCCCCCCCCOS(=O)(=O)O` was tested, and the outcome [7] was “inactive” and the AC50 [2] was 37.3 µM (active).

With `N#Cc1cccnc1` the outcome [7] was “inactive”, the outcome [4] was “inactive” and the outcome [1] was “inactive”. For the same compound, the outcome [9] was “inactive”, the outcome [10] was “inactive” and the outcome [5] was “inactive”.
